Screens from PubChem.
KB-V1 MDR tox: kills drug-selected multidrug resistant KB-V1 cells | Potency, µM (series often up to 46.1 µM), hits mostly cytotoxic | KB-V1 MDR cells viability, CellTiter-Glo, 72 h | actives 3.4% (n = 400,000); further: nearly all actives have a fitted effect of over 60% in size
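In this primary screen, KB-V1 cells overexpressing P-gp are incubated with library compounds (lowest to highest concentration) for 72 h at 37 degrees C before a luminescent ATP viability read.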
HT1080-NT tox: kills 2HG-producing HT-1080-NT fibrosarcoma cells; AID 686970; HT-1080-NT fibrosarcoma viability, CellTiter-Glo ATP luminescence, 48 h; Potency, µM (doses to about 46.1 µM), inactives show at the top dose activity, negative = less viability, hits mostly cytotoxic; actives 1.6% (n = 360,000);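 further: NT is the 2HG producing partner of a matched IDH1 knockdown line; 0% = DMSO-treated cells and -100% = media-only wells without cells; nearly all actives have a fitted effect of over 55% in size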
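Fibrosarcoma NT cells, 750 per well in 5% FBS RPMI, were exposed to compound for 48 hours. Viability: CellTiter-Glo luminescence.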
KB-3-1 cytotox: KB-3-1 parental cell cytotoxicity. Potency, µM (top dose mostly 46.1 µM), usual class: cytotoxic. KB-3-1 viability, CellTiter-Glo ATP luminescence, 72 h. actives 1.4% (n = 400,000); further: nearly all actives have a fitted effect of over 60% in size
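72 h, 37 °C compound treatment of KB-3-1 parental cells; CellTiter-Glo added, 10 min, luminescence read. Data corrected against DMSO-only plates and normalized before curve fitting.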
DT40 TDP1 no CPT: qHTS for Inhibitors of human tyrosyl-DNA phosphodiesterase 1 (TDP1): qHTS in cells in absence of CPT. DT40 Tdp1-/- hTDP1 cells, no CPT, ATP luminescence, 48 h. Potency, µM (titrated, usually from 46.2 µM), inactives show at the top dose activity change, negative = growth inhibition, most hits filed as inhibitors. actives 15% (n = 420,000); further: nearly all actives have a fitted effect of over 55% in size
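Chicken DT40 Tdp1-/- cells stably complemented with human TDP1 were seeded at 400 cells/well with DMSO in place of 20 nM camptothecin. After compound pinning, cells grew at least 48 hr at 37 °C; viability read by CellTiter-Glo luminescence.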
HT1080 IDH1KD tx: toxicity to HT-1080 IDH1 knockdown cells (counter line) | HT-1080 IDH1 knockdown viability, ATP luminescence, 48 h | Potency, µM (series often up to 46.1 µM), for the others: at the top dose activity, negative = toxicity, usual class: cytotoxic | actives 2% (n = 360,000) | AID 686971;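 further: 0% = DMSO wells and -100% = cell-free medium wells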
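Knockdown cells (IDH1KD HT-1080) received compounds 2 h after plating at 750 cells/well and were kept 48 h at 37 °C in 5% FBS RPMI. A CellTiter-Glo luminescence read gave % activity for curve fitting.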
DT40 TDP1 CPT: DT40-hTDP1 cell growth loss with CPT; chicken DT40 Tdp1-/-;hTDP1 cells + 20 nM CPT, ATP luminescence, 48 h; Potency, µM (top dose mostly 46.2 µM), without a hit: top-dose activity change, negative = growth inhibition, most hits filed as inhibitors; actives 12% (n = 420,000); AID 686979; further: nearly all actives have a fitted effect of over 55% in size
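Cell growth measured by CellTiter-Glo luminescence after a minimum 48 h, 37 C compound exposure with 20 nM CPT in Tdp1-knockout DT40 cells stably expressing hTDP1, seeded 400/well; qHTS titration format.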
* hit, by the source's call; i = inactive; ? = inconclusive; . = not tested or not shown. The list is not random: actives were taken first. Their share in the collection is about 19%. The call rests on the fitted dose curve; in most records, active means well fitted curve in the direction sought with a large enough effect; inconclusive means small, poorly fitted or top-dose-only effect, or another doubt; inactive means no such curve, though single readings can be large; an effect the other way counts as inactive or inconclusive. Unless noted, on the % scale 0 is the no-effect control and ±100 the full control effect; potency means the concentration at half of the fitted maximal effect.

SMILES | KB-V1 MDR tox | HT1080-NT tox | KB-3-1 cytotox | DT40 TDP1 no CPT | HT1080 IDH1KD tx | DT40 TDP1 CPT
Cc1nn(Cc2ccc([N+](=O)[O-])cc2)c(=O)n1-c1c(F)cccc1F | i | -1% | i | -21% | -2% | -12%
CN(C)CCCN(C(=O)c1ccc2c(c1)OCCO2)c1nc2cc3c(cc2s1)OCO3 | i | -8% | i | -23% | 7% | ?
COc1ccc(CN(C(=O)CSc2nnc(-c3ccc(F)cc3)o2)c2ccc(F)cc2)cc1 | 21µM* | 1% | i | 21µM* | -7% | 23µM*
Cn1c(=O)c2cc(NC(=S)NC3CCCCC3)ccc2n1Cc1ccc(Cl)cc1 | i | -26% | i | 23µM* | -18% | ?
CCCSc1ncc(Cl)c(C(=O)Nc2ccc(S(=O)(=O)N3CC(C)OC(C)C3)cc2)n1 (centres undefined) | ? | -4% | ? | 16µM* | -1% | ?
CCOc1ccc(NC(=O)CSc2nnc3scc(-c4ccccc4)n23)cc1 | i | . | i | ? | . | -23%
Cc1ccc2nc(-c3ccccn3)cc(C(=O)NCCc3ccc(F)cc3)c2c1 | . | -1% | . | 21µM* | 3% | ?
Cc1cccc(-n2c(C)cc(C(=O)NC3CCCCC3)c2C)c1 | i | -9% | i | 13µM* | -22% | ?
FC(F)(F)c1ccc(-c2cccc3c2C2CC3CCN2)cc1 (centres undefined) | i | -1% | i | ? | -4% | ?
COc1ccc(CN(C)C(=O)c2cc(-c3ccc(OC)c(OC)c3)nc3ccccc23)c(OC)c1 | i | -9% | i | 18µM* | -20% | 16µM*
Cc1cc(NC(=S)NC(=O)c2ccccc2)ccc1-c1cc2ccccc2oc1=O | ? | ? | ? | 2.9µM* | -14% | 3.3µM*
CCOC(=O)N1CCN(C(=O)CSc2ccc3nnc(-c4cccnc4)n3n2)CC1 | i | -8% | i | 18µM* | 15% | ?
COc1ccc(NCc2cc3cc4c(cc3n(CC(=O)Nc3cc(C)cc(C)c3)c2=O)OCO4)cc1 | i | . | i | . | . | .
O=C(Nc1ccc(Cl)c(S(=O)(=O)N2CCOCC2)c1)c1cc(-c2ccccn2)nc2ccccc12 | i | ? | i | 23µM* | -4% | ?
O=S1(=O)N=C(Nc2ccc(O)cc2)c2ccccc21 | i | 15% | i | 5% | 5% | 5%
COc1ccc(-c2ccc3c(N)c(C(=O)NC(C)C)sc3n2)cc1OC | i | -15% | ? | 16µM* | -21% | -25%
Cc1ccc(S(=O)(=O)N2CCCc3cc(NC(=O)c4c(F)cccc4F)ccc32)cc1 | i | -1% | i | ? | -7% | ?
CCN(CC)CCNc1ncnc2c1sc1nc(N3CCOCC3)c3c(c12)CCCC3 | ? | 2% | 15µM* | ? | 10% | ?
CCC(=O)N(Cc1ccco1)Cc1cc2cccc(C)c2n2nnnc12 | i | -2% | i | 20% | -1% | 6%
Cc1nn(C)c(C)c1CCC(=O)N1CCCC(C(=O)c2cccc(OC(C)C)c2)C1 (centres undefined) | i | -10% | ? | ? | -4% | 18µM*
CC1CCCC(C)N1C(=O)c1ccc(CS(=O)(=O)c2ccccc2)cc1 (centres undefined) | . | 2% | . | 15µM* | 1% | ?
CCC(=O)Oc1ccc(/C=C(\C#N)c2nc3ccccc3[nH]2)cc1OC | i | . | i | ? | . | ?
COc1ccc(-c2ccc(OC)c([C@H]3[C@H]4C=CC[C@@H](C)[C@@H]4C(=O)N3Cc3ccccc3)c2)cc1 | i | 2% | i | 15µM* | 0% | 15µM*
COCCn1c(=NC(=O)c2sc3ccccc3c2Cl)sc2cc(S(N)(=O)=O)ccc21 | i | -20% | i | 13µM* | -1% | ?
Fc1ccc(C2CC(c3ccco3)n3ncnc3N2)cc1 (centres undefined) | i | 1% | ? | -17% | -5% | -13%
SMILES | KB-V1 MDR tox | HT1080-NT tox | KB-3-1 cytotox | DT40 TDP1 no CPT | HT1080 IDH1KD tx | DT40 TDP1 CPT
CCn1cc(CN2CCC(n3nccc3NC(=O)c3ccccc3OC)CC2)cn1 | i | -3% | i | -1% | 0% | 5%
Cc1cc(=O)n2cccc(O)c2n1 | i | ? | i | 4.6µM* | ? | 3.7µM*
COc1ccc(N2CCN(C(=O)c3nc(-c4ccc(Cl)cc4)n4c3CCCCC4)CC2)cc1 | i | . | i | 21µM* | . | ?
COc1ccc2[nH]cc(C(=O)CNc3nccs3)c2c1 | i | . | i | 7.9µM* | . | ?
O=C1NC(Cc2c[nH]c3ccccc23)C(=O)N1Cc1ccc(CN2C(=O)NC(Cc3c[nH]c4ccccc34)C2=O)cc1 (centres undefined) | i | -10% | i | 23µM* | -13% | ?
O=C(CSc1nc2ccccc2c(=O)n1NC(=O)Cc1ccccc1)NCc1ccco1 | 18µM* | 8% | i | 1% | 5% | -20%
